Experimental data taken from PubChem BioAssay AID463173 (ICCB-Longwood Screening Facility, Harvard Medical School, 2010).
Among all 52,000 compounds or so, about 4,300 (8.3%) were called active. Rule as the data show it: active = survival mostly below about 52% (no sharp cut-off); inactive = mostly above about 56%. The entries come from a sample that favours actives as a whole.

Each molecule was assayed on DeltatarO mutant (assay: S. aureus survival, RN4220 and DeltatarO strains – OD600, teichoic acid synthesis inhibitors, primary screen (AID 463173)). Conditions: S. aureus RN4220 wild type/DeltatarO growth, OD600, 18 h, active compounds read low, screened at 18.75 µg/mL (by protocol).

| Structure (SMILES) | survival |
| --- | --- |
| O=C(NCc1ccccc1Cl)c1cnc2sc(N3CCOCC3)nn2c1=O | 71% (inactive) |
| Cc1ccc2[nH]c(=O)c(CN(CC3COCCO3)C(=O)Nc3ccccc3F)cc2c1 (stereo not given) | 96% (inactive) |
| Cc1ccc(-n2nc(C(=O)N3CCC(C)CC3)c(=O)n(C)c2=O)cc1 | 86% (inactive) |
| O=C(CCCCn1c(=O)c2ccccc2n(Cc2ccc(Cl)cc2)c1=O)NCc1ccccc1Cl | 97% (inactive) |
| COc1ccc(C)cc1NC(=O)c1cc(S(=O)(=O)NCCC2=CCCCC2)ccc1F | 105% (inactive) |
| COc1ccc(OC)c(NS(=O)(=O)c2ccc(Br)s2)c1 | 37% (active) |
| Cc1ccc(Cn2c(-c3ccccc3)nc3ccccc32)cc1 | -2% (active) |
| CCOc1ccc(C2c3c(-c4ccc(C)cc4)n[nH]c3C(=O)N2c2ccc(Cl)cc2)cc1 (stereo not given) | 91% (inactive) |
| CC1CCN(S(=O)(=O)c2ccc3nc(N4CCN(c5ccccc5)CC4)ccc3c2)CC1 | 78% (inactive) |
| COc1ccc(Nc2nc(-c3ccccc3F)nc3ccccc23)cc1OC | 99% (inactive) |
| N#CC1(Nc2ccccc2Cl)C(=O)Nc2ccccc21 (stereo not given) | 69% (inactive) |
| CCCc1cc(=O)[nH]c(Nc2ccc(C(=O)O)cc2)n1 | 62% (inactive) |
| COc1ccccc1N1CCN(C(=O)c2cc3c(=O)n(Cc4cccs4)ccc3nc2C)CC1 | 74% (inactive) |
| CC(C)C(c1nnnn1Cc1ccccc1)N1CCN(c2ccccc2)CC1 (stereo not given) | 87% (inactive) |
| CCc1ccc(NC(=O)CC2C(=O)N(c3cccc(C)c3)C(=O)N2Cc2cccc(OC)c2)cc1 (stereo not given) | 92% (inactive) |
| Cc1c(Cl)cccc1Nc1nn2c(=O)c3ccccc3nc2s1 | 73% (inactive) |
| Cc1ccc2onc(CNC(=O)NCc3cccc(Cl)c3)c2c1 | 72% (inactive) |
| CCc1ccc(-n2nc(CO)c(C(=O)NC(C)c3ccc(Cl)cc3)n2)cc1 (stereo not given) | 58% (inactive) |
| CCCN1CCN(CCCNC(=O)c2cc3c(s2)-c2ccccc2OC3)CC1 | 85% (inactive) |
| CC(=O)c1ccc(N2CCN(c3nc4ccccc4c4nc(-c5cccc(C)c5)nn34)CC2)cc1 | 41% (active) |

| Structure (SMILES) | survival |
| --- | --- |
| CCOC(=O)c1cnc2c(C)cc(C)cc2c1Nc1ccc(OCc2ccccc2)cc1 | 17% (active) |
| Cc1cc2c(cc1NC(=O)c1ccc(C(C)(C)C)cc1)n(C)c(=O)c(=O)n2C | 84% (inactive) |
| COc1ccc(NC(=O)/C(C#N)=C/c2ccc(OCc3cc(=O)n4nc(C)sc4n3)cc2)cc1 | 61% (inactive) |
| CCc1ccc(C2c3c(-c4ccccc4)n[nH]c3C(=O)N2c2ccc(C(=O)O)cc2)cc1 (stereo not given) | 48% (active) |
| COC(=O)c1ccc(CSc2nc3c(c(=O)[nH]2)CCC3)cc1 | 85% (inactive) |
| COc1ccc(CCNC(=O)c2ccc3c(c2)CCN3S(C)(=O)=O)cc1 | 82% (inactive) |
| COc1ccc(OC)c(CNS(=O)(=O)c2ccc3[nH]c4c(c3c2)CCCCC4)c1 | 79% (inactive) |
| COc1ccc(N2CCN(C(=O)C3CCN(S(=O)(=O)Cc4ccccc4)CC3)CC2)cc1 | 78% (inactive) |
| CSc1ccc(CNC(=O)Cn2c(-c3cccs3)cc3cc(F)ccc32)cc1 | 101% (inactive) |
| COc1ccc(N=C2SC(C(=O)Nc3ccccc3)CC(=O)N2C)cc1 (stereo not given) | 91% (inactive) |
| Cc1cccc(Cn2c(SCc3ccc(C(=O)NCc4ccccc4)cc3)nc3cccnc32)c1 | 46% (active) |
| COc1ccc(S(=O)(=O)NNC(N)=S)cc1 | 100% (inactive) |
| Cc1oc(C(=O)O)cc1CN1CCCC1 | 100% (inactive) |
| Cc1ccc2oc(-c3cc(NC(=O)c4ccco4)ccc3Cl)nc2c1 | 0% (active) |
| O=C(Nc1cccc(-c2nc3ccccc3o2)c1)c1ccc(-c2ccc(Br)cc2)o1 | 39% (active) |
| CCn1c(C(=O)Nc2cc(Cl)ccc2C)cc2sc(Cl)cc21 | 77% (inactive) |
| CCCCS(=O)(=O)c1oc(-c2cccs2)nc1S(=O)(=O)c1ccc(F)cc1 | 56% (inactive) |
| Cc1ccc(NC(=O)CCNS(=O)(=O)c2ccc3c(c2)CCCC(=O)N3)cc1 | 77% (inactive) |
| COc1ccc(CC(=O)NC2CCN(CC(=O)c3ccc(F)cc3)CC2)cc1OC | 108% (inactive) |
| Cc1ccc(NC(=O)C2CCN(c3nnc(C)c4c(C)n(-c5ccccc5)nc34)CC2)cc1Cl | 71% (inactive) |

| Structure (SMILES) | survival |
| --- | --- |
| CC(C)OCC(O)Cn1c2ccccc2c2ccccc21 (stereo not given) | 80% (inactive) |
| COc1ccc(Cl)cc1NC(=O)CSc1ccc(-c2sc(C)nc2C)nn1 | 105% (inactive) |
| CC1=Nc2cc(C(=O)NC3CCCC3)ccc2Sc2ccc(Cl)cc21 | 77% (inactive) |
| COc1ccccc1CNC(=O)c1cc(S(=O)(=O)N2CCCC(C)C2)cn1C (stereo not given) | 93% (inactive) |
| CCn1nnc2cc(C(=O)Nc3cccc(C)c3C)ccc21 | 72% (inactive) |
| CCN(CC)c1nc(-c2ccccc2)nc2ccccc12 | 86% (inactive) |
| CC1=C(C(=O)Nc2cccc(C(F)(F)F)c2)C2(CCCCC2)OC1=O | 95% (inactive) |
| COc1ccc(NC(=O)N2CCc3c(sc4c3CCCC4)C2c2ccc(F)cc2)cc1 (stereo not given) | 101% (inactive) |
| CCOc1ccc(N2CC(c3nc4ccccc4n3CCOc3ccccc3OC)CC2=O)cc1 (stereo not given) | 46% (inactive) |
| COc1ccc(C(=O)Nc2ccc(-c3cc4ccccc4oc3=O)c(C)c2)cc1OC | 69% (inactive) |
| CC1CCc2c(nc3ncnn3c2NCCN(C)C)C1 (stereo not given) | 88% (inactive) |
| CCc1ccccc1NC(=O)Cn1c(SCc2ccc(F)cc2)nc2ccncc21 | 36% (active) |
| COc1ccc(OC)c(CNS(=O)(=O)c2ccc(-c3cc(C(F)(F)F)on3)s2)c1 | -4% (active) |
| CCn1cc(C(=O)NCc2ccc(C)cc2)c(=O)c2cc(S(=O)(=O)N(C)C3CCCCC3)ccc21 | 75% (inactive) |
| CC(C)c1ccccc1Oc1c(C(F)(F)F)oc2c(CN3CCN(C)CC3)c(O)ccc2c1=O | 49% (inactive) |
| Cc1ccc(-c2nnc(SCC(=O)N3CCc4ccccc43)o2)cc1 | 95% (inactive) |
| CCOc1cccc2cc(-c3nc4sc(C(=O)Nc5ccc(C)cc5)c(C)c4c(=O)[nH]3)c(=O)oc12 | 51% (inactive) |
| Cc1c(C(=O)N(Cc2cccc(F)c2)C2CCS(=O)(=O)C2)oc2cc(Br)ccc12 (stereo not given) | 63% (inactive) |
| Cc1ccc(N2CCN(C(=O)c3cnn(-c4ccc(F)cc4F)c3C3CCN(C(=O)OC(C)(C)C)CC3)CC2)c(C)c1 | 91% (inactive) |
| COc1ccc(NC(=O)C2=CC(c3cccs3)=NS(=O)(=O)N2C)cc1 | 94% (inactive) |
